# From PubChem
# Compounds with a hit are over-represented: about 7.9% of the library has one in this group of screens.
# SW480 rereplic: DNA re-replication induction in SW480 cells; SW480 DNA re-replication, Hoechst DNA content imaging, 48 h; Potency, µM (series often up to 46.1 µM), without a hit: at the highest dose re-replication activation, hits mostly activators; 340,000 tested, 1.8% active; AID 624297; note: % of control where 0% means no effect; nearly all actives have a fitted effect of over 55% in size
#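 Image-based read-out: total Hoechst fluorescence of nuclei (405 nm excitation, 500-530 nm emission), with hits raising the fraction of high-intensity nuclei. SW480 colon cells incubated 48 hr with compounds at 37 C.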
# HT1080-NT tox: kills 2HG-producing HT-1080-NT fibrosarcoma cells | HT-1080-NT fibrosarcoma viability, CellTiter-Glo ATP luminescence, 48 h | 360,000 tested, 1.6% active | Potency, µM (titrated, usually from 46.1 µM), without a hit: at the highest dose activity, negative = less viability, most hits filed as cytotoxic;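 note: NT is the 2HG producing partner of a matched IDH1 knockdown line; 0% = DMSO-treated cells and -100% = media-only wells without cells; nearly all actives have a fitted effect of over 55% in size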
#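 750 cells/well, RPMI + 5% FBS; 2 h settle, compound pin-transfer, 48 h at 37 degrees C. CellTiter-Glo 10 min RT, luminescence. Normalized to DMSO and media-only wells.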
# KB-3-1 tox: KB-3-1 parental cell cytotoxicity | KB-3-1 viability, CellTiter-Glo ATP luminescence, 72 h | Potency, µM (titrated, usually from 46.1 µM), actives largely listed as cytotoxic | 400,000 tested, 1.4% active | AID 1347075; note: % is set by controls: 0 for no effect and ±100 for the full control effect; nearly all actives have a fitted effect of over 60% in size
#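 KB-3-1 parental drug-naive adenocarcinoma cells in DMEM/10% FBS, incubated 72 h at 37 C with pin-transferred compounds across a concentration series. Viability by CellTiter-Glo luminescence; concentration-response curves fitted after normalization.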
# MCF10A rereplic: induces DNA re-replication in MCF 10a normal breast cells | Potency, µM (titrated, usually from 46.1 µM), for the others: at the highest dose activity, positive = re-replication, hits mostly activators | MCF 10A DNA re-replication, Hoechst nuclear intensity, 48 h | 350,000 tested, 2.9% active; note: % of control where 0% means no effect; nearly all actives have a fitted effect of over 50% in size
# HT1080 IDH1KD tx: HT-1080 IDH1 knockdown cell toxicity (counter line); HT-1080 IDH1 knockdown viability, ATP luminescence, 48 h; Potency, µM (top dose mostly 46.1 µM), for inactives: at the highest dose activity, negative = toxicity, usual class: cytotoxic; 360,000 tested, 2% active;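 note: 0% = DMSO wells and -100% = cell-free medium wells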
#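 Viability of IDH1-knockdown HT-1080 fibrosarcoma cells was assessed by CellTiter-Glo after 48 h at 37 °C with titrated compound; concentration-effect curves were classified by fit quality and response size.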
# KB-V1 MDR tox: KB-V1 MDR subline cytotoxicity. 400,000 tested, 3.4% active. KB-V1 MDR cells viability, CellTiter-Glo, 72 h. Potency, µM (doses to about 46.1 µM), usual class: cytotoxic; note: % is set by controls: 0 for no effect and ±100 for the full control effect; nearly all actives have a fitted effect of over 60% in size
#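 Cytotoxicity toward P-gp-expressing KB-V1 cells was determined as loss of CellTiter-Glo luminescence after 72 h at 37 degrees C. Compounds were tested in quantitative HTS format across a concentration range, with curves fitted to normalized data.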
# The depositor's hits bear a star; i = inactive; ? = inconclusive; / = not tested or not shown; [ ] = dose if it differs, or a comment. Calls come from the whole dose curve; as a rule, active = well fitted curve in the direction sought with a large enough effect; inconclusive = small, poorly fitted or top-dose-only effect, or another doubt; inactive = no such curve, though single readings can be large; an effect the other way counts as inactive or inconclusive. Potency is the fitted concentration of half-maximal effect.
SMILES,SW480 rereplic,HT1080-NT tox,KB-3-1 tox,MCF10A rereplic,HT1080 IDH1KD tx,KB-V1 MDR tox
COc1ccc(-c2ccc(C(c3c(C)[nH][nH]c3=O)c3c(C)[nH][nH]c3=O)o2)c([N+](=O)[O-])c1,?,8.2µM*,?,21µM*,26µM*,?
COC(=O)c1c(NC(=S)NN2CCN(C)CC2)sc2c1CCC(C)C2 (stereo not given),8%,18µM*,?,?,16µM*,?
Cc1cccc(Cn2nc(C)n3c(cc4cc(C)ccc43)c2=O)c1,/,/,i,/,/,i
Nc1nc(Sc2ccc([N+](=O)[O-])c3nonc23)c2[nH]cnc2n1,?,4.6µM*,2.1µM*,?,1.8µM*,?
COc1ccc(C2CC(c3ccccc3)=NN2C(=O)COC(=O)c2cccc(S(=O)(=O)N3CCOCC3)c2)cc1 (stereo not given),5%,-3%,i,-1%,1%,i
N#Cc1ccccc1NC(=O)CSc1ncn[nH]1,/,/,i,/,/,i
CCN1CCN(C(=S)Nc2cccc(Cl)c2)CC1,-1%,2%,i,0%,-10%,i
CCc1nc2nc(C)cc(Nc3ccc(OC)cc3OC)n2n1,/,/,i,/,/,i
CCn1c(C(=O)NCCc2ccc(S(N)(=O)=O)cc2)cc2sc(Cl)cc21,/,/,i,/,/,i
O=C(N/N=C\c1ccc(-c2ccc([N+](=O)[O-])cc2)o1)C1COc2ccccc2O1 (stereo not given),8%,-4%,i,21µM*,-15%,?
CC(=O)NC[C@H]1O[C@@H](n2ccc(N)nc2=O)[C@H](O)[C@@H]1O,/,4%,i,/,6%,i
O=C1CCCC2=C1C1(CCSC1)N=C(Nc1nc3ccccc3o1)N2 (stereo not given),/,/,i,/,/,i
CC(=O)c1cccc(NC(=O)Nc2nnc(N3CCCC3)s2)c1,/,/,i,/,/,?
COc1ccc(CCNc2nc(-c3cccnc3)nc3ccccc23)cc1OC,?,?,i,?,10µM*,8.2µM*
CCOC(=O)[C@]12CCCC=C1N(Cc1ccc(Cl)cc1Cl)C(=O)[C@H](CC(=O)NCc1cccc(C(F)(F)F)c1)C2,/,33µM*,?,/,?,16µM*
Cc1c(C(=O)N2CCN(CCc3ccccc3)CC2)oc2ccccc12,1%,1%,i,?,-7%,13µM*
O=C(/C=C/c1c(F)cccc1Cl)c1ccc(O)cc1,?,?,?,3.3µM*,?,i
COc1ccc(/C=C/C(=O)Nc2ccccc2C(=O)NCC(c2ccc(OC)cc2)N(C)C)cc1 (stereo not given),106%,?,i,?,?,i
Cc1cccc(NC(=O)c2cccc(N3CCCS3(=O)=O)c2)c1,/,/,i,/,/,i
CCOc1ccc(C(=O)/C=C/Nc2ccc(S(=O)(=O)N=C(N)N)cc2)cc1,?,?,i,?,18µM*,i
Cc1ccc(S(=O)(=O)N2CC(C(=O)O)Oc3ccccc32)cc1 (stereo not given),-2%,0%,i,0%,-1%,?
CCc1cc(C(=O)Nc2cnn(Cc3ccc(F)cc3)c2)no1,/,/,i,/,/,i
OCCN1CCN(CC#CCn2c3ccccc3c3ccccc32)CC1,3%,21µM*,i,26%,?,i
CCNc1ccc(Br)cc(C(=O)/C=C/c2ccc(Cl)cc2Cl)c1=O,?,?,?,21µM*,?,18µM*
Cn1c(=O)c([N+](=O)[O-])c(NCCCn2ccnc2)c2ccccc21,-16%,0%,i,?,3%,i
SMILES,SW480 rereplic,HT1080-NT tox,KB-3-1 tox,MCF10A rereplic,HT1080 IDH1KD tx,KB-V1 MDR tox
Cc1nc(N)sc1-c1csc(Nc2ncccn2)n1,17%,?,i,?,21µM*,i
O=C(NCC1CCCO1)c1cc2n(n1)C(C(F)(F)F)CC(c1ccc(Br)cc1)N2 (stereo not given),0%,1%,i,8%,-4%,8.2µM*
COc1ccc(CNc2ncnc3c2[nH]c2cc(OC)c(OC)cc23)cc1,22%,-15%,i,?,?,i
O=C1NC(=Nc2cccnc2)S/C1=C/c1ccc(F)cc1,?,?,?,7.3µM*,?,?
COc1ccc(Cn2ccc3nc(C)c(C(=O)Nc4ccc(OC)c(OC)c4)cc3c2=O)cc1,/,/,i,/,/,?
N=c1c(C(=O)NC2CCCC2)cc2c(=O)n3ccccc3nc2n1C1CCCCC1,4.6µM*,1%,i,2.9µM*,12%,?
Cc1ccc(-c2csc3ncnc(-n4cnc5ccccc54)c23)cc1,?,16µM*,?,9.2µM*,21µM*,?
Cc1ccc2oc(C(=O)NC3CCS(=O)(=O)C3)cc(=O)c2c1 (stereo not given),21µM*,2%,i,1%,0%,?
CC(C)c1ccc(CNc2nc(-c3ccco3)nn2C(=O)c2ccc([N+](=O)[O-])cc2)cc1,/,/,i,/,/,i
CCCCN(C)CCNC(=O)c1nn(-c2ccc(OC)c(Cl)c2)c(=O)c2c1c1ccccc1n2C,/,/,i,/,/,i
COc1ccc(S(=O)(=O)Nc2cccc(-c3ccc4nncn4n3)c2)cc1F,5.2µM*,4.6µM*,i,5.8µM*,2.3µM*,?
COc1ccc2cc3cc(C(=O)NCCc4ccccc4)sc3nc2c1Cl,/,/,i,/,/,i
CCCCN1C(=O)/C(=C2/Sc3ccccc3N2C)S/C1=N\c1ncn[nH]1,15µM*,-1%,?,15%,14%,?
Cc1ccc2[nH]c(=O)c(CN(Cc3cccs3)Cc3nnnn3Cc3ccco3)cc2c1,/,/,i,/,/,?
CN1CCN(c2c(/C=N/O)c3ccccc3n2C)CC1,?,-21%,i,?,-17%,i
COCCN1C[C@@H](CO)O[C@@H](n2cnc3c(NC(C)C)ncnc32)C1,/,27%,i,/,3%,i
CC(CCCC(C)(C)O)NC(=O)c1cc(COc2ccc3ncccc3c2)on1 (stereo not given),-10%,-5%,?,6%,-22%,5.8µM*
Cc1cccc(-n2c(SCc3cc(=O)n4ccsc4n3)nc3ccccc32)c1,?,-22%,?,8%,-14%,13µM*
COc1nc(Cl)cn(-c2ccc(C)cc2)c1=O,-6%,9%,i,-5%,5%,i
